A selection: hits, their analogues and other compounds. The true share with any hit is near 11%.
FLuc inh: blocks purified firefly luciferase enzyme activity. purified P. pyralis luciferase, luminescence, biochemical. 76,000 compounds, 2.5% hits. Potency, µM (top dose mostly 115 µM), actives largely listed as inhibitors. P08659. AID 1347043; further: nearly all actives have a fitted effect of over 65% in size
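Inhibitors were tested against purified firefly luciferase in a biochemical, low-substrate format (both substrates at 10uM) and luminescence measured with a CCD imager.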
NPR1 antag: antagonists of human natriuretic peptide receptor Npr1. P16066. HEK293 hNpr1 GloSensor cGMP, ANP-stimulated luminescence. Potency, µM (series often up to 46.3 µM), inactives show at the top dose activity change, negative = inhibition, most hits filed as inhibitors. 76,000 compounds, 1.6% hits. AID 1347048; calls by dose curve; further: nearly all actives have a fitted effect of over 60% in size
Target sequence (P16066 whole entry, looked up): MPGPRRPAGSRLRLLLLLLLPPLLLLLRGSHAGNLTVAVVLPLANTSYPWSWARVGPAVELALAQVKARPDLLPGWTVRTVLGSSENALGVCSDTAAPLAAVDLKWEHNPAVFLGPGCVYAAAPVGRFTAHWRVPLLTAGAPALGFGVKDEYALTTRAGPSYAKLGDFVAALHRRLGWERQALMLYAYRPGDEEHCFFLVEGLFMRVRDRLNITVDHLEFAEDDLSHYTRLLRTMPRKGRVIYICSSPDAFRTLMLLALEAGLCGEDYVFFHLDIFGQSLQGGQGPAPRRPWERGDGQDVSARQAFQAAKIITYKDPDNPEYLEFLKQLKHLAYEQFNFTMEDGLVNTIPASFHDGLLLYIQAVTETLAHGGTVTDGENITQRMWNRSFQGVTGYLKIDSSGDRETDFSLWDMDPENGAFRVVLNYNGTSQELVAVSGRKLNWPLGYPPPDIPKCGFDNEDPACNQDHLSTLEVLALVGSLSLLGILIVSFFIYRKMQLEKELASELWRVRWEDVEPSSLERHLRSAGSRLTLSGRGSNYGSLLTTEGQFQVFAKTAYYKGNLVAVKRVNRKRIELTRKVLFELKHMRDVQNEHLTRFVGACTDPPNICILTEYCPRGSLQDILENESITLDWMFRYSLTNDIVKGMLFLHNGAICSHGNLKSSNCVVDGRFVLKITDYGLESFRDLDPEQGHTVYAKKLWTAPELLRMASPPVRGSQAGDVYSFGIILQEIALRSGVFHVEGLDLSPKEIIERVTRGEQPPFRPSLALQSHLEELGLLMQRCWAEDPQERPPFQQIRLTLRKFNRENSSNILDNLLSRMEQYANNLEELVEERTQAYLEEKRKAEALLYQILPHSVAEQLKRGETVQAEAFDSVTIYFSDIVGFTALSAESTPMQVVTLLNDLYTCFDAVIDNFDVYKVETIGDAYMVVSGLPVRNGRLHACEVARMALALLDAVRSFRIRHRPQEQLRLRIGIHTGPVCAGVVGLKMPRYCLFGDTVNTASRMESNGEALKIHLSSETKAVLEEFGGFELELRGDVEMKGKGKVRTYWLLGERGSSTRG
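HEK293 cells stably expressing human Npr1 and cGMP GloSensor pGS-40F, loaded 2 h with 2% GloSensor reagent, given compound 30 min at room temperature. Luminescence read before and 20 min after 0.1 nM hNppA.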
3T3 cytotox: kills NIH 3T3 cells. 94,000 compounds, 4.3% hits. AID 1345082. NIH 3T3 viability, CellTiter-Glo ATP luminescence, 48-72 h. Potency, µM (highest dose often 96.7 µM), for the others: top-dose activity change, negative = cytotoxicity, most hits filed as inhibitors; further: nearly all actives have a fitted effect of over 55% in size
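Cytotoxicity is measured as loss of cellular ATP: NIH 3T3 cells (400/well) are exposed to compound for 48 or 72 hr at 37 °C, then CellTiter-Glo luminescence is imaged after 10 min at room temperature.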
HEK cytotox: cytotoxic compounds in HEK 293 cells; HEK 293 viability, ATP luminescence (CellTiter-Glo), 48-72 h; Potency, µM (highest dose often 115 µM), inactives show at the top dose activity change, negative = cytotoxicity, usual class: inhibitors; 94,000 compounds, 6.6% hits; AID 1345083; further: nearly all actives have a fitted effect of over 60% in size
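HEK 293 cells at 250 cells/well were exposed to compounds by pintool transfer for 48 or 72 hr at 37 degree Celsius, 5% CO2. Viability was read as ATP-coupled luminescence with CellTiter-Glo after 10 min at room temperature.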
* marks the source's active call; other numbers are inactive results; [ ] = another dose, or the depositor's remark. Unless noted, the call rests on the fitted dose curve; in most records, active means well fitted curve in the direction sought with a large enough effect; inconclusive means small, poorly fitted or top-dose-only effect, or another doubt; inactive means no such curve, though single readings can be large; an effect the other way counts as inactive or inconclusive. On the % scale 0 is the no-effect control and ±100 the full control effect; potency means the concentration at half of the fitted maximal effect.

Screening O=C(NCCNC(=O)c1ccc(-c2cccc(C(F)(F)F)c2)cc1)c1ccncc1 returned 3T3 cytotox inconclusive and HEK cytotox 39.8µM*.
COc1ccc2c(c1)C(C(=O)N1CCN(c3ccc(C(=O)O)cc3)CC1)=CC(C)(C)CO2 was read as 3T3 cytotox inconclusive and HEK cytotox -15.6%.
Screening CCN1c2cc(C(=O)Nc3ccc(C(=O)OC)cc3)ccc2C(=O)N2CCCCCC21 (stereo unspecified) returned FLuc inh inactive, NPR1 antag -0.2%, 3T3 cytotox inconclusive and HEK cytotox 44.7µM*.
For CN(Cc1cc(C[C@@H]2C[C@H](NC(=O)C(C)(C)C)C2(C)C)no1)c1ccccc1 the results were FLuc inh inactive, NPR1 antag inconclusive, 3T3 cytotox inconclusive and HEK cytotox 89.1µM*.
`O=C(NCC1CCCCC1)C1CCCN1C(=O)c1cccc(-c2cccnc2)c1` (stereo unspecified) gave 3T3 cytotox -23.6% and HEK cytotox -11.1%.
`O=C(Nc1ccc2c(c1)OCCO2)N1CC2(CCCCC2)CC1COc1ccncc1` (stereo unspecified) gave 3T3 cytotox -27.5% and HEK cytotox -2.1%.
For COc1ccc(NC(=O)NC[C@H]2O[C@H](Cc3cc(-c4cccc(O)c4)on3)CC[C@@H]2O)cc1 the results were FLuc inh inconclusive, NPR1 antag 11.2µM*, 3T3 cytotox -16.8% and HEK cytotox -16.4%.
Screening COc1nc2nc(CCc3ccccc3)n(C)c2cc1-c1cccc(CO)c1 returned FLuc inh 70.8µM*, NPR1 antag -1.6%[70.6 µM], 3T3 cytotox inconclusive and HEK cytotox inconclusive.
`Cc1noc(-c2ccc(C(C)(C)C)cc2)c1C(=O)NCc1cc(F)cc(F)c1` gave FLuc inh inactive, NPR1 antag 2.3%, 3T3 cytotox -23.4% and HEK cytotox inconclusive.
For CN(C)C(C(=O)N(Cc1cccc(O)c1)C1CC1)c1ccccc1F (stereo unspecified) the results were FLuc inh inactive, NPR1 antag -2.5%, 3T3 cytotox -22.3% and HEK cytotox inconclusive.
Screening CCOCCOC1CCN(C(=O)Nc2ccc(C(=O)OC)cc2)CC1 returned FLuc inh inactive, NPR1 antag -2.1%, 3T3 cytotox inconclusive and HEK cytotox -15.0%.
CCC(=O)Nc1ccc(-c2c(-c3cc(OC)cc(OC)c3)nn(-c3ccc(C)cc3)c2OC(C)=O)cc1 was read as FLuc inh inactive, NPR1 antag -20.6%, 3T3 cytotox -22.1% and HEK cytotox inconclusive.
For OC[C@@H]1CN(C2CCCC2)C[C@H]1c1nc(-c2cccnc2)no1 the results were FLuc inh 31.6µM*, NPR1 antag -1.8%, 3T3 cytotox -0.5% and HEK cytotox -5.6%.
Screening O=C(c1ccccc1F)N1CCC2(CC1)CC(N1CCCCC1)CCO2 (stereo unspecified) returned 3T3 cytotox -6.9% and HEK cytotox inactive.
`OC(c1nc(Nc2cccc(Cl)c2)n[nH]1)C1CC1` (stereo unspecified) gave FLuc inh 44.7µM*, NPR1 antag -14.1%[70.6 µM], 3T3 cytotox inconclusive and HEK cytotox -17.3%[230 µM].
Screening Cc1ccc(C(=O)N2CCN(c3nnc4c(Cl)cccn34)CC2)cc1F returned FLuc inh inactive, NPR1 antag -1.1%, 3T3 cytotox -2.2% and HEK cytotox 2.1%.
For COc1cc(CN(C)C(=O)c2c(C)noc2-c2ccc(C(C)(C)C)cc2)cc(OC)c1OC the results were FLuc inh inactive, NPR1 antag -20.1%, 3T3 cytotox inconclusive and HEK cytotox 39.8µM*.
`COCCN1CCC(C(=O)Nc2ccc(Oc3ccccc3F)cc2)CC1` gave FLuc inh inactive, NPR1 antag -2.5%, 3T3 cytotox inconclusive and HEK cytotox 50.1µM*.
For CC(C)c1cccc(NC(=O)CN2C(=O)NC(c3ccccc3Cl)C3=C2COC3=O)c1 (stereo unspecified) the results were FLuc inh inconclusive, NPR1 antag -22.7%, 3T3 cytotox inconclusive and HEK cytotox 39.8µM*.
Screening COc1ncc(-c2nc(-c3c(C)noc3C)cc3c2cc(C)n3CCN(C)C)cn1 returned FLuc inh inactive, NPR1 antag -3.1%[70.6 µM], 3T3 cytotox inconclusive and HEK cytotox inconclusive.
C[C@@H](N)C(=O)N1CCOc2c(O)cc(-c3ncc(C(F)(F)F)cc3Cl)cc2C1 was read as FLuc inh inactive, NPR1 antag -4.1%, 3T3 cytotox -31.1% and HEK cytotox -12.6%.
Screening CC(C)NC(=O)c1cc(-c2ccc(S(C)(=O)=O)cc2)c2cnn(C)c2n1 returned 3T3 cytotox inconclusive and HEK cytotox inactive.
O=C(Nc1cccc2ccccc12)O[C@@H]1CO[C@H]2[C@@H]1OC[C@@H]2NC(=S)Nc1ccc(Cl)cc1 was read as FLuc inh inactive, NPR1 antag -5.0%, 3T3 cytotox inconclusive and HEK cytotox 39.8µM*.
Screening CN1CCN(c2ccc(-c3noc([C@@H]4CCCN4C4CCCCC4)n3)cn2)CC1 returned FLuc inh inactive, NPR1 antag 1.8%[70.6 µM], 3T3 cytotox 79.4µM* and HEK cytotox 79.4µM*.
Cn1cc(-c2cnc(Nc3cncnc3)c3c2CCO3)cn1 was read as FLuc inh inactive, NPR1 antag 0.6%[70.6 µM], 3T3 cytotox 100µM* and HEK cytotox -10.6%[172 µM].
Screening O=C(Cc1c[nH]c2ncc(-c3ccc(Cl)cc3)cc12)NCc1cccnc1 returned FLuc inh inconclusive, NPR1 antag -30.2%[70.6 µM], 3T3 cytotox inconclusive and HEK cytotox 89.1µM*.
Cc1cccc(CN2CCC3(CC2)Cc2ccccc2CNC3=O)c1 was read as 3T3 cytotox -12.1% and HEK cytotox inconclusive.
Cc1cnc(CCNC(=O)C2CCOCC2)n1C1CCCCCCC1 was read as FLuc inh inactive, NPR1 antag -13.2%, 3T3 cytotox -24.0% and HEK cytotox inconclusive.
CC1(C(=O)NC2COC2)CN(Cc2ccccc2)Cc2ccc(Nc3ccccc3)nc21 (stereo unspecified) was read as FLuc inh inactive, NPR1 antag -1.8%[70.6 µM], 3T3 cytotox 39.8µM* and HEK cytotox 89.1µM*.
Screening COC(=O)c1cccc(COCC2=CC(C)(C)COc3ccc(OC)cc32)c1 returned 3T3 cytotox inconclusive and HEK cytotox 28.2µM*.
For O=C(NCc1ccc(C(F)(F)F)cc1)C1CCCN(c2cn[nH]c(=O)c2)C1 (stereo unspecified) the results were FLuc inh inactive, NPR1 antag -0.8%, 3T3 cytotox -13.3% and HEK cytotox -14.8%.
Screening CCOCCN1C(=O)COC[C@@H]1[C@H](O)c1ccc(NC(=O)c2ccccc2)cc1 returned FLuc inh inactive, NPR1 antag -2.0%[70.6 µM], 3T3 cytotox -15.9%[138 µM] and HEK cytotox -2.0%[172 µM].
